Screening data deposited in PubChem by several laboratories.
PostGolgi yeast – growth inhibition of a yeast mutant, post-Golgi transport screen. post-Golgi transport phenotypic cell assay. inhibition, % at 10 µM. 98,000 compounds, 0.9% hits;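 also: yeast cells grown in 1536-well plates; yeast grown about 18 h at 30C before absorbance read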
S1P2 antag – S1P2 (human) receptor antagonism | cell-based S1P2 antagonist assay, inhibition at 5 uM | inhibition, % at 5 µM | 97,000 compounds, 0.21% hits | AID 736; in the data active = inhibition above about 45%;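 also: CRE beta-lactamase reporter cells expressing human S1P2 stimulated with S1P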
GALR2 agonist – agonists of human galanin receptor 2 (GALR2). O43603. GALR2-expressing cells, agonist activation read-out. activation, % (test concentration not listed). 140,000 compounds, 0.48% hits. AID 803; in the data active = activation above about 5%, passing the limit was not always enough
Target sequence (O43603 whole entry, looked up): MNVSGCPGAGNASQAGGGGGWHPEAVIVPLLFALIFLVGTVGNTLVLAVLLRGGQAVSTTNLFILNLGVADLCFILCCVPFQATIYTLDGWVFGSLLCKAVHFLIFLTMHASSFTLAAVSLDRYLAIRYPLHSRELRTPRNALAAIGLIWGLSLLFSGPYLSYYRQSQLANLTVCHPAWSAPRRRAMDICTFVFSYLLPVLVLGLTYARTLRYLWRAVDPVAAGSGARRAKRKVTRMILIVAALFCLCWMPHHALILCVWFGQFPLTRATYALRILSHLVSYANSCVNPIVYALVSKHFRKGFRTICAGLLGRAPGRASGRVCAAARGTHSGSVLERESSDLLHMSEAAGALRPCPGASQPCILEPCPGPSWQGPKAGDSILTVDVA
S1P2 agonist – activates the human S1P2 receptor; 97,000 compounds, 0.46% hits; S1P2-expressing cell line, agonist reporter read-out; activation, % at 4.5 µM; in the data active = activation above about 16%
GALR2 blocker – GALR2 (human) receptor antagonism | O43603 | GALR2-expressing cells, antagonist mode | inhibition, % at 4 µM | 140,000 compounds, 0.39% hits | AID 828; in the data active = inhibition above about 27%;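 also: cells stimulated with galanin 1-16 at roughly its EC80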
PostGolgi ctrl – yeast control strain growth, post-Golgi counter-screen; inhibition, % at 10 µM; efflux-deficient yeast background strain, growth absorbance A615, 16 h; 98,000 compounds, 5% hits; AID 738
Each line names hits and unclear results; the compound was inactive in the other large screens. This is one part of a sample in which hits are shown more often than they occur. Rule as the data show it, unless noted: active = inhibition above about 30%; inactive = the rest.

Cc1cc(C(C)(C)C)oc1C(=O)N(CC(=O)NC1CCCC1)Cc1ccccc1Cl	PostGolgi ctrl 31
Cc1cccc(-n2nnc(C(=O)NCc3ccc4c(c3)OCO4)c2N)c1	none
O=C(CSc1nc(C2CC2)nc2ccccc12)N1CCc2ccccc2C1	PostGolgi ctrl 68
C#CCOC(=O)CCCNc1ccc([N+](=O)[O-])cc1[N+](=O)[O-]	none
O=C(NC(NCc1cccnc1)C(Cl)(Cl)Cl)c1cccc2ccccc12 (configuration not stated)	none (no result: PostGolgi yeast, S1P2 antag, S1P2 agonist, PostGolgi ctrl)
CCOC(=O)c1cnc(-n2nc(C)cc2C)nc1NCc1ccccc1	PostGolgi ctrl 46
CCn1c2ccccc2c2cc(/C=N/NC(=O)c3cccc(C)c3)ccc21	PostGolgi ctrl 34
O=[N+]([O-])c1ccccc1N/N=C\c1ccccc1Cl	none
O=C(c1ccc(Cl)cc1)N1CCC(O)(CSc2ccc(Cl)cc2Cl)CC1	PostGolgi ctrl 94
CC(C)(C)NC(=O)CCN(/N=C/c1ccc([N+](=O)[O-])o1)C1=NS(=O)(=O)c2ccccc21	none (no result: PostGolgi yeast, S1P2 antag, S1P2 agonist, PostGolgi ctrl)
COc1ccc(C(=O)c2c(C(F)(F)F)oc3c2C(=O)c2ccccc2C3=O)cc1OC	PostGolgi yeast 36.8
COc1ccc(-c2cc(-c3ccccc3O)[nH]n2)cc1OC	none
O=C(Nc1cc(C(F)(F)F)ccc1Cl)C1CCN(c2nnc(-n3cccc3)s2)CC1	PostGolgi ctrl 39 (no result: S1P2 antag, S1P2 agonist)
CCCN(CCC)S(=O)(=O)c1ccc(C(=O)NNc2nc(-c3ccccc3)c3cc(Br)ccc3n2)cc1	none (no result: PostGolgi yeast, S1P2 antag, S1P2 agonist, PostGolgi ctrl)
CCOC(=O)CSc1nnc(CNc2ccc(Cl)cc2)n1-c1ccccc1	PostGolgi yeast 60, PostGolgi ctrl 50 (no result: S1P2 antag, S1P2 agonist)
O=C(Cc1cccc2ccccc12)N/N=C/c1ccc(Sc2nc3ccccc3s2)o1	PostGolgi ctrl 35
O=c1[nH]cnc2c1sc1nc3c(c(-c4ccc(Cl)cc4)c12)CCC3	none
O=C(CSc1nccn1-c1ncc(C(F)(F)F)cc1Cl)c1ccc(Cl)cc1	PostGolgi ctrl 32
CC1(c2ccccc2)CC(C)(C)N(C(=O)C2CCCO2)c2ccccc21 (configuration not stated)	PostGolgi ctrl 66
O=C(NCC(c1cccnc1)N1CCN(c2ccccc2)CC1)c1ccc2c(c1)OCO2 (configuration not stated)	PostGolgi yeast 74
CNC(=O)CSc1nnc(SCCC(=O)O)s1	none (no result: PostGolgi yeast, S1P2 antag, S1P2 agonist, PostGolgi ctrl)
N#Cc1c2n(c3c(=O)n(Cc4ccccc4)cnc13)CCCC2	none
Cc1ccc(C)c(N(CC(=O)N/N=C/c2ccc(-c3ccc([N+](=O)[O-])cc3)o2)S(=O)(=O)c2ccccc2)c1	S1P2 antag 67
CC(c1nnnn1C(C)(C)C)N(Cc1cccnc1)Cc1ccccc1Cl (configuration not stated)	PostGolgi ctrl 32
Clc1ccc2oc(-c3cccnc3NCc3ccccc3)nc2c1	S1P2 agonist 25
O=C(Nc1ccc(Cl)cc1C(=O)Nc1ccc(Br)cn1)c1ccco1	PostGolgi ctrl 52.4
Cc1ccc(-c2cc(-c3cccc(F)c3)n[nH]2)c(O)c1	PostGolgi ctrl 42.6
Clc1cccc(CSc2nnc(-c3ccccn3)n2Cc2ccco2)c1	none
CCC(=O)Nc1ccc(-c2nnc(-c3ccccc3)o2)cc1	PostGolgi ctrl 40
O=S(=O)(c1cccs1)N1CCN(CC(O)COc2cc(Cl)ccc2Cl)CC1 (configuration not stated)	PostGolgi ctrl 33
Cn1c(=O)c2c(nc(N/N=C/c3ccc(OC(=O)c4ccco4)cc3)n2Cc2ccccc2)n(C)c1=O	none (no result: PostGolgi yeast, S1P2 antag, S1P2 agonist, PostGolgi ctrl)
COc1ccc(NC(=O)c2nn(C34CC5CC(CC(C5)C3)C4)cc2[N+](=O)[O-])cc1	none (no result: PostGolgi yeast, S1P2 antag, S1P2 agonist, PostGolgi ctrl)
O=C1c2cc([N+](=O)[O-])cc3cc([N+](=O)[O-])cc(c23)C(=O)N1c1ccccn1	none (no result: PostGolgi yeast, S1P2 antag, S1P2 agonist, PostGolgi ctrl)
O=[N+]([O-])c1cc(C(F)(F)F)ccc1N/N=C/c1cc2ccccc2nc1Cl	PostGolgi yeast 44
Cc1ccc(NC(=O)N2CCC(C(=O)NCc3ccccc3)CC2)cc1	none
